In PubChem BioAssay:

What was measured:
[1] = tested on: Human papillomavirus type 1a protein E7 (residues 44-93); assay: small molecules binding HPV E7 44-93 – biochemical, small-molecule microarray, residues 44-93, 635 nm fluorescence, primary screen (AID 1108); details: fluorescence 635 nm, higher = more signal;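 further: E7 fragment applied at 1 µg/mL in TBST for 1 h at 4 C; score combines spot fluorescence with its signal to noise ratio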
[2] = hepatitis C replication reporter changes, two-sided – Huh7 cells, luciferase reporter, HCV replication inhibitor project, primary screen (AID 1109); details: Huh7 HCV replicon luciferase reporter, 48 h; higher = more signal;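 further: huh7 hepatoma cells harbouring a luciferase neomycin HCV replicon reporter; luciferase luminescence as measure of HCV replicon replication; test concentration not given here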
[3] = target: Left-right determination factor 2 (Homo sapiens) (UniProt O00292); assay: small molecules binding LEFTY2 protein – biochemical, small-molecule microarray, 635 nm fluorescence scan, primary screen (AID 1110); details: higher = more signal
Left-right determination factor 2 (Homo sapiens), sequence (O00292 whole entry, looked up): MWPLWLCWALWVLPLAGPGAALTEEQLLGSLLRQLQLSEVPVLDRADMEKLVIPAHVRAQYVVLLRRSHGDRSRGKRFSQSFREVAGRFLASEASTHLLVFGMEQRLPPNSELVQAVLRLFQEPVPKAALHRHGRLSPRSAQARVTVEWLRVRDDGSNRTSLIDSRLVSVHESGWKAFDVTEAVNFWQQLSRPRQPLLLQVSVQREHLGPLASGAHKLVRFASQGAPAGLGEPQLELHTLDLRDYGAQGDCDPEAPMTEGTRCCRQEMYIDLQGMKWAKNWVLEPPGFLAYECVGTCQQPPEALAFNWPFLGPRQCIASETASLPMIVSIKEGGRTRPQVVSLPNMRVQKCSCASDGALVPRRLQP

[4] = target: Calmodulin-1 (Homo sapiens) (UniProt P0DP23); assay: small molecules binding calmodulin-1 with EGTA – biochemical, small-molecule microarray, Cy5-labelled CALM1, profiling panel (AID 1111); details: Cy5-CALM1 binding fluorescence, higher = more signal;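 further: labelled calmodulin applied in Tris saline Tween buffer holding calcium plus EGTA and DTT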
[5] = target: Calmodulin-1 (Homo sapiens) (UniProt P0DP23); assay: small molecules binding Ca-loaded calmodulin-1 – biochemical, small-molecule microarray, Cy5-labelled CALM1, plus calcium, artefact control for SMM control-protein annotation, profiling panel (AID 1112); details: Cy5-CALM1 binding fluorescence, higher = more signal;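 further: score merges spot fluorescence with signal to noise from triplicate slides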
[6] = probe aWnt5a binding to arrayed compounds – biochemical, biotinylated probe, 635/667 nm fluorescence, primary screen (AID 1113); details: small-molecule microarray, higher = more signal;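 further: score merges 667 nm fluorescence intensity with signal-to-noise per printed feature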
[7] = probe aShh binding to arrayed compounds – biochemical, biotinylated probe, 635/667 nm fluorescence, primary screen (AID 1114); details: small-molecule microarray, higher = more signal;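 further: probe is biotin-labelled aShh protein from a stem cell growth factor screen; measures binding of labelled protein to compounds printed on the slide; score merges feature fluorescence at 667 nm with signal-to-noise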
[8] = probe aNog binding to arrayed compounds – biochemical, biotinylated probe, 635/667 nm fluorescence, primary screen (AID 1115); details: small-molecule microarray, higher = more signal;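 further: probe is biotinylated aNog protein used at 0.15 µg/mL for 1 h at 4 C; z-score combines 667 nm fluorescence of each spot with its signal to noise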
[9] = target: Torsin-1A-interacting protein 1 (Homo sapiens) (UniProt Q5JTV8); assay: compound microarray binding of lysate hLAP1 – cell lysate, small-molecule microarray, COS7 lysate, 635/667 nm fluorescence, primary screen (AID 1116); details: 635 nm fluorescence, higher = more signal
Torsin-1A-interacting protein 1 (Homo sapiens), sequence (Q5JTV8 whole entry, looked up): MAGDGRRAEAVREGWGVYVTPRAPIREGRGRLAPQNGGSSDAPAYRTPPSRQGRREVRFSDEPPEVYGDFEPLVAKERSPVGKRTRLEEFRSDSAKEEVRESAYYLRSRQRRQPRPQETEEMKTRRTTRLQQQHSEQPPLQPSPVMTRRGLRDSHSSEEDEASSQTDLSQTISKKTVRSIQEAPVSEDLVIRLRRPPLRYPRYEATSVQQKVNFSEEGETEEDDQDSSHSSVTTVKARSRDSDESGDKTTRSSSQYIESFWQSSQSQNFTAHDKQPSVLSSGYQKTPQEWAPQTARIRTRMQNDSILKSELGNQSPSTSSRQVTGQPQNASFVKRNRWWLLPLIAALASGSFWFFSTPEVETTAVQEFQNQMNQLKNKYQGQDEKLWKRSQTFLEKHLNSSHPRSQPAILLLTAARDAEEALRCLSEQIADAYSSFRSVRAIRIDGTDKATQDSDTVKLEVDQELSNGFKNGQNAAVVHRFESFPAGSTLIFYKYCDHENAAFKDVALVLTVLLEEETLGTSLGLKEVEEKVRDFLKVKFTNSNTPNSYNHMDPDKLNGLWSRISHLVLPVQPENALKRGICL

[10] = target: Alpha-bungarotoxin (Bungarus multicinctus) (UniProt P60615); assay: compounds binding labelled alpha-BTX control protein – biochemical, small-molecule microarray, Alexa647 label, 635/667 nm fluorescence, artefact control for SMM control protein annotation, profiling panel (AID 1117); details: alpha-BTX-A647 binding fluorescence, higher = more signal
Alpha-bungarotoxin (Bungarus multicinctus), sequence (P60615 whole entry, looked up): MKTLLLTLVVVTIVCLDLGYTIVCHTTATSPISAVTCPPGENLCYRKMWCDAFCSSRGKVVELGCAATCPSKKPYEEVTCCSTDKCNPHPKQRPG

Row | Structure (SMILES) | composite z-score [1] | z-score [2] | composite z-score [3] | composite z-score [4] | composite z-score [5] | composite z-score [6] | composite z-score [7] | composite z-score [8] | composite z-score [9] | composite z-score [10]
1 | O=C1C2C=CC(C(O)COCc3ccccc3)N(Nc3ccc([N+](=O)[O-])cc3)C2C(=O)N1c1ccccc1 (stereo not given) | 1.44 | -1.36 | 0.308 | 0.823 | -0.432 | 0.0317 | 0.213 | 0.525 | 0.548 | 1.31
2 | CC(C)N1CC=CC23O[C@@H]4C=CCOC(=O)[C@@H]4[C@H]2C(=O)N(CCCCCO)[C@@H]3C1=O (stereo not given in full) | -0.608 | -0.147 | -0.624 | 0.0459 | 0.395 | -0.18 | 0.0723 | -0.198 | 1.33 | -0.35
3 | CCCCCCc1nc(-c2ccc(-c3ccc(Cl)c(Cl)c3)o2)c(C)c2c1[Si](C(C)C)(C(C)C)OC2 | -0.121 | -1.46 | -0.127 | 0.18 | 0.45 | -0.124 | -0.123 | -0.124 | -0.196 | 0.354
4 | COCC(=C=CC[C@H](O)c1ccccc1OCCO)CCO | 0.0008 | -0.266 | -0.378 | -0.0866 | -0.037 | -0.096 | 0.0723 | 0.509 | 1.34 | 0.804
5 | O=C1NC(=O)C2C1C=CC(C(O)c1ccc(I)cc1)N2Nc1ccc(Cl)cc1Cl (stereo not given) | 1.36 | -0.644 | -0.562 | 1.84 | 0.99 | -0.0236 | -0.0056 | 1.66 | 1.05 | 1.1
6 | [N-]=[N+]=NCc1ccccc1C[C@@]1(C(=O)NCC(O)CO)N=C(c2ccc(OCCCO)cc2)O[C@@H]1c1ccccc1 (stereo not given in full) | 1.03 | -1.41 | -1.38 | 0.899 | 1.25 | -0.0285 | 0.156 | 0.723 | 1.01 | 0.183
7 | CO[C@H]1O[C@H](CO)[C@@H](OC(=O)Nc2cccc(F)c2)[C@H](OC(=O)Nc2ccccc2)[C@H]1OC(=O)Nc1ccccc1 | 1.52 | -3.16 | 0.238 | 0.183 | -0.467 | -0.0222 | 0.536 | 0.919 | 1.29 | 1.53
8 | CC(C)NC(=O)[C@@]1(Cc2ccccc2I)c2ccccc2C(=O)N(Cc2ccccc2Cl)[C@H]1c1ccc(CO)cc1 | 1.37 | -1.97 | 0.45 | 0.789 | -0.129 | 0.0077 | 0.0062 | 0.0139 | 0.795 | 1.28
9 | COCCCNC(=O)[C@@]1(CCS(=O)(=O)c2ccccc2)N=C(c2ccc(OCCCO)cc2)O[C@H]1c1ccccc1N=[N+]=[N-] | 1.48 | -1.6 | 0.169 | 1.55 | 0.001 | 0.127 | 0.204 | 1.36 | 2.24 | 1.67
10 | COC(=O)C(CC#Cc1ccc2c(c1)[C@]1(C(=O)N2)[C@H](c2ccc(O)cc2)N2[C@H](c3ccccc3)[C@H](c3ccccc3)OC(=O)[C@H]2[C@@H]1C(=O)N1CCN(c2ncccn2)CC1)C(=O)OC | 0.584 | -0.305 | -0.0195 | 1.1 | -0.0671 | -0.0748 | -0.0143 | 0.36 | 0.683 | 2.4
11 | C=C(/C(=C/C[C@H](OC(=O)c1ccncc1)c1ccc(OCCO)cc1)c1cc(C(=O)OC)ccc1OC)C(C)C | 1.08 | -0.939 | 0.17 | 0.959 | -0.218 | -0.128 | 0.111 | 0.108 | 0.296 | 1.72
